Values without a mark were called inactive. Inconclusive results are not listed. The source made the active and inactive calls. Unless noted, calls follow the shape of the dose curve; as a rule, active = well fitted curve in the direction sought with a large enough effect; inconclusive = small, poorly fitted or top-dose-only effect, or another doubt; inactive = no such curve, though single readings can be large; an effect the other way counts as inactive or inconclusive. Some results are limits rather than exact numbers.

Experiment [1] deals with Lysosomal acid glucosylceramidase (Homo sapiens) (UniProt P04062). The experiment is described as follows: Glucocerebrosidase-p2 (AID 348; in the data active = potency below about 10 µM; also: potency is read from the fitted curve at half-maximal effect). The conditions noted are these: purified GBA, blue fluorogenic substrate, 40 min. The gist of the method:
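Normal human glucocerebrosidase (0.2 nM) with blue fluorogenic substrate (80 uM final) in citrate/phosphate pH 5.9 with 10mM sodium taurocholate, 0.01% tween-20; 40 min RT, NaOH/glycine stop; fluorescence Ex 365/Em 440; AC50 from a titration from 0.6 nM upwards.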

The nature of experiment [2]: AP1 Signaling Pathway (AID 357; active = well fitted curve in either direction with a large enough effect, not every such curve was filed as active; also: % is scaled to controls: 0 for no effect and ±100 for the full control effect). As to conditions: ME-180 AP-1-bla reporter, EGF-induced, beta-lactamase ratio, 5 h; at 7.69 µM (top of the series) unless noted. The gist of the method: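 ME-180 cells with beta-lactamase reporter under AP-1 response element, stimulated with EC50 EGF; compounds tested in titration series, 5 h at 37 °C. CCF4 substrate added 2.5 h at room temperature; 460/530 nm emission ratio gave %activity and AC50.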

The target of experiment [3] is Cytochrome P450 1A2 (Homo sapiens) (UniProt P05177). Briefly: p450-cyp1a2 (AID 410; calls by dose curve; also: potency is read from the fitted curve at half-maximal effect;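 as to activity change, negative = inhibition: -100% = full effect of reference inhibitor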). The conditions noted are these: recombinant CYP1A2, luciferin-ME demethylation, luminescence; series mostly up to 57 µM. The gist of the method:
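O-Demethylation of luciferin 6' methyl ether by human CYP1A2 is monitored as luciferase luminescence. Substrate sits at Km (100uM); enzyme is 20nM. Values are scaled to 57 uM furafylline as maximal inhibition.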

Experiment [4] is described as follows: NFAT Signaling Pathway (AID 444; active = well fitted curve in either direction with a large enough effect, not every such curve was filed as active;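 also: carbachol stimulus at about its EC50 of 1 µM final; % is scaled to controls: 0 for no effect and ±100 for the full control effect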). The conditions noted are these: Jurkat NFAT-bla M1, carbachol, beta-lactamase ratio, 5 h; at 7.69 µM (top of the series) unless noted. The gist of the method: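 Jurkat cells carrying an NFAT-driven β-lactamase reporter and co-transfected muscarinic M1 receptor were treated with compound plus carbachol (1 uM final, an EC50 level) for 5 h at 37 °C. CCF4 loading followed for 1 h at RT; 460/530 nm ratio gave %activity.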

Experiment [5] concerns the target Glucocorticoid receptor (Homo sapiens) (UniProt P04150). The experiment is described as follows: GR-EFC Redistribution (AID 451; calls by dose curve; also: potency is read from the fitted curve at half-maximal effect). As to conditions: CHO-K1 GR-EFC translocation, beta-gal luminescence, 2 h. The gist of the method: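 CHO-K1 cells stably expressing nuclear-localized β-gal enzyme acceptor and GR fused C-terminally to the enzyme donor fragment; ligand-driven nuclear translocation restores β-gal by complementation. Compounds titrated up to 46 uM final, 2 h at 37 °C; luminescence read.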

The target in experiment [6] is Mitogen-activated protein kinase 10 (Mus musculus) (UniProt Q61831). The experiment is described as follows: JNK3 AlphaScreen Assay (AID 530; active = well fitted curve in either direction with a large enough effect, not every such curve was filed as active;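 also: kinase came from lysate of stimulated human HepG2 cells; % is scaled to controls: 0 for no effect and ±100 for the full control effect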). As to conditions: JNK3 lysate, c-Jun phosphorylation; series mostly up to 57.1 µM. The method, boiled down: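 Phosphorylation of biotinylated GST-cJun(1-79) at Ser73 is measured by AlphaScreen proximity luminescence. Enzyme is JNK3 in HepG2 lysates activated with interleukin-1beta and tumor necrosis factor alpha; ATP is 10 uM final.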

Experiment [7] has as its target 3',5'-cyclic-AMP phosphodiesterase 4B (Homo sapiens) (UniProt Q07343). The experiment is described as follows: qHTS Assay for Inhibitors of PDE-IV (AID 607; active = well fitted activation curve with a large enough effect in the main read-out, with a control signal flat, not every such curve was filed as active; also: % of control where 0% means no effect). As to conditions: HEK293 ACTOne CNG channel cells, membrane potential fluorescence; series mostly up to 22.9 µM. The method, boiled down:
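HEK293 ACTOne cells with CNG channel (1000/well), endogenous PDE4; membrane potential dye, compounds up to 22.9 uM final. Fluorescence Ex 535/Em 590; RO 20-1724 (100 uM final) as reference.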
On the technique in general: qHTS replaces the single test concentration by a dilution series.

The target in experiment [8] is Cytochrome P450 2C19 (Homo sapiens) (UniProt P33261). The experiment is described as follows: qHTS Assay for Inhibitors and Substrates of Cytochrome P450 2C19 (AID 899). Also: nearly all actives have a fitted effect of over 60% in size. Also: potency is read from the fitted curve at half-maximal effect. As to conditions: recombinant CYP2C19, luciferin-H EGE luminescence; series mostly up to 57.1 µM. The gist of the method:
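Human CYP2C19 (5nM) with Luciferin-H EGE at 10uM (its KM) in 50mM KPO4 was preincubated with compound for 10 min at 37C. NADPH regeneration started a 60 min 37C reaction. Luciferin was read by luminescence, normalized to 57uM ketoconazole.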

A short description of experiment [9]: Primary qHTS for small molecule stabilizers of the endoplasmic reticulum resident proteome: Secreted ER Calcium Modulated Protein (SERCaMP) assay (AID 1508630). Also: % is scaled to controls: 0 for no effect and ±100 for the full control effect. As to conditions: SH-SY5Y GLuc-SERCaMP (Gaussia luciferase released on ER calcium loss) secretion, thapsigargin, luminescence; series mostly up to 38.4 µM. The method, boiled down: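 The SH-SY5Y reporter protocol was run at 3 concentrations up to 38.3 uM (primary) or 11 concentrations (follow-up): 16 h compound, 100 nM thapsigargin for 4 h, then extracellular luciferase luminescence.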

The target of experiment [10] is Glucocorticoid receptor (Homo sapiens) (UniProt P04150). Briefly: GR-GFP Redistribution (AID 450;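 active = compounds whose dose series gives a full or clear partial fitted curve of increased nuclear translocation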; also: potency is read from the fitted curve at half-maximal effect). The conditions noted are these: U2OS GR-GFP nuclear translocation, laser cytometry, 2 h.
Sequence of Glucocorticoid receptor (Homo sapiens) (P04150 whole entry, looked up, the tested form may be a part): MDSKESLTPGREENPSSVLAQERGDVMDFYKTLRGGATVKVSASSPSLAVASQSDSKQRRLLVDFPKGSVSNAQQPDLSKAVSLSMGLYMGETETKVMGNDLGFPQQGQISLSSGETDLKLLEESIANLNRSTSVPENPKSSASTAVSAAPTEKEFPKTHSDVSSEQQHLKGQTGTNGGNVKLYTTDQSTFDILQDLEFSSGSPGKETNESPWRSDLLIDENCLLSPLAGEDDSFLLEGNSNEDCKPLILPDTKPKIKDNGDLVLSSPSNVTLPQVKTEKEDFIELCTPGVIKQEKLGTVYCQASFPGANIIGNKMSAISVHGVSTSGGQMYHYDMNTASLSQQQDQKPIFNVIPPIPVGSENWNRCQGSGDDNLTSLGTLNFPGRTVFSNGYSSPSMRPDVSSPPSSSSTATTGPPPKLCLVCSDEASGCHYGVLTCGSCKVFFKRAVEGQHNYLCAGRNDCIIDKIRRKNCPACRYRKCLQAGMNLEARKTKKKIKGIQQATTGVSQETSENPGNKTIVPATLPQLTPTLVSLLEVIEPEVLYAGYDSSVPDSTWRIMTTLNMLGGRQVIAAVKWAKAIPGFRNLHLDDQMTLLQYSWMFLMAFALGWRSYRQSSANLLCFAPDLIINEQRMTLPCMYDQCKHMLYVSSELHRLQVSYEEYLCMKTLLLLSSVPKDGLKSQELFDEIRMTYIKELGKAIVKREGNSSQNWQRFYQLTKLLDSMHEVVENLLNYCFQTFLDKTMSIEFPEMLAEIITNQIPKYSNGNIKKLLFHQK
Experiment [11] deals with Cytochrome P450 3A4 (Homo sapiens) (UniProt P08684). Briefly: qHTS Assay for Inhibitors and Substrates of Cytochrome P450 3A4 (AID 884). Also: nearly all actives have a fitted effect of over 50% in size. Also: potency is read from the fitted curve at half-maximal effect. As to conditions: recombinant CYP3A4, Luciferin-PPXE luminescence; series mostly up to 57.1 µM. The method, boiled down:
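Luminescent readout of luciferin produced by CYP3A4 (20 nM) dealkylation of Luciferin-PPXE, 25 uM (its KM). NADPH-driven reaction ran 60 min at RT after 10 min compound preincubation; data scaled to 57 uM ketoconazole as 100% inhibition.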

For experiment [12] the target is unchanged. Briefly: qHTS Assay for Activators of Cytochrome P450 3A4 (AID 885). Also: nearly all actives have a fitted effect of over 65% in size. Also: potency is read from the fitted curve at half-maximal effect. As to conditions: recombinant CYP3A4, Luciferin-PPXE luminescence, 60 min; series mostly up to 57.1 µM. The method, boiled down:
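Human CYP3A4 dealkylates Luciferin-PPXE to luciferin, which luciferase detection converts to light. Substrate was at its KM (25uM), buffer 200mM KPO4, reaction 60 min at RT.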

Experiment [13] is described as follows: qHTS Assay for Identification of Small Molecule Agonists for Hypoxia Response Element Signaling Pathway (AID 914; active = well fitted activation curve with a large enough effect in the signal ratio, with a control signal flat, not every such curve was filed as active; the % refers to the signal ratio; also: potency is read from the fitted curve at half-maximal effect). The conditions noted are these: ME-180 HRE-bla reporter, beta-lactamase ratio, CoCl2, 17 h; activation: active compounds read high. The gist of the method:
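A beta-lactamase reporter under hypoxia response element control in ME-180 cells served as the system. Compound titrations plus EC50 CoCl2 ran 17 h at 37 degrees Celsius; AC50 values were fitted from %Activity.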

A short description of experiment [14]: Stat Signaling Pathway (AID 446; active = well fitted curve in either direction with a large enough effect, not every such curve was filed as active). As to conditions: ME-180 (cervical carcinoma) SIE beta-lactamase reporter, IL-6 stimulated, 5 h; at 7.69 µM (top of the series) unless noted. The gist of the method: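 Normalization used AC90 stimulation (300 pM IL-6) and AC90 inhibition (125 nM pan-JAK inhibitor at 40 pM IL-6). The underlying signal is SIE-driven beta-lactamase in ME-180 cells after 5 h IL-6 exposure with compound.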

The nature of experiment [15]: Confirmation and Secondary Assay for Modulators of Hemoglobin Beta Chain Splicing at IVS2 654 locus (AID 910).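 Also: per-well total GFP intensity by laser scanning cytometry after 2-day treatment; % of control where 0% means no effect.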 As to conditions: HeLa EGFP-654 splicing reporter, GFP fluorescence, 48 h; series mostly up to 38.3 µM. The gist of the method: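 HeLa cells stably carrying EGFP interrupted by mutant beta-globin IVS2-654 intron (CMV-driven) were treated with compound for 2 days at 37C; corrected splicing was scored as total peak GFP intensity per well (488 nm excitation, 500-520 nm emission).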

A short description of experiment [16]: Confirmation and Secondary Assay for Modulators of Hemoglobin Beta Chain Splicing at IVS2 705 locus (AID 930).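 Also: HeLa cells stably expressing the EGFP-705 splicing reporter; GFP fluorescence per well restored by corrected splicing of the IVS2-705 intron in EGFP; % of control where 0% means no effect.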 As to conditions: HeLa EGFP-705 splicing reporter, GFP fluorescence, 48 h; series mostly up to 38.3 µM. The method, boiled down:
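Fluorescence gain (488 nm laser, 500-520 nm PMT) reflects restored correct splicing of a mutant IVS2-705 intron inside EGFP in stably transfected HeLa cells after 2-day compound treatment.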

Experiment [17] deals with Cytochrome P450 2D6 (Homo sapiens) (UniProt P10635). Briefly: qHTS Assay for Inhibitors and Substrates of Cytochrome P450 2D6 (AID 891). Also: potency is read from the fitted curve at half-maximal effect; nearly all actives have a fitted effect of over 60% in size. The conditions noted are these: recombinant CYP2D6, luciferin-ME EGE luminescence; series mostly up to 57.1 µM. The method, boiled down:
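Luminescent read-out of luciferin formed by 5 nM human CYP2D6 demethylating 30 uM Luciferin-ME EGE (Km level) over 60 min at room temperature after NADPH regeneration addition. Data normalized to full inhibition by 1.43 uM quinidine.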

In experiment [18] the target is Ubiquitin carboxyl-terminal hydrolase 1 (Homo sapiens) (UniProt O94782). Briefly: Inhibitors of USP1/UAF1: Pilot qHTS (AID 504865).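 Also: rhodamine fluorescence freed from ubiquitin-rhodamine substrate followed over time; top concentration of the series differs between compounds; % is scaled to controls: 0 for no effect and ±100 for the full control effect; nearly all actives have a fitted effect of over 35% in size.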 The conditions noted are these: purified USP1/UAF1, Ub-rhodamine cleavage fluorescence; series mostly up to 54.9 µM. The gist of the method:
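1nM USP1/UAF1 + cpd, 15 min RT; start w/ Ub-Rho 150nM final; kinetic FL 480/540 nm, 6 reads q60 s. Buffer 50mM HEPES pH 7.8, 0.5mM EDTA, 1mM TCEP, 0.01% Tween-20, 0.1 mg/ml BSA.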

Sequence of Lysosomal acid glucosylceramidase (Homo sapiens) (P04062 whole entry, looked up): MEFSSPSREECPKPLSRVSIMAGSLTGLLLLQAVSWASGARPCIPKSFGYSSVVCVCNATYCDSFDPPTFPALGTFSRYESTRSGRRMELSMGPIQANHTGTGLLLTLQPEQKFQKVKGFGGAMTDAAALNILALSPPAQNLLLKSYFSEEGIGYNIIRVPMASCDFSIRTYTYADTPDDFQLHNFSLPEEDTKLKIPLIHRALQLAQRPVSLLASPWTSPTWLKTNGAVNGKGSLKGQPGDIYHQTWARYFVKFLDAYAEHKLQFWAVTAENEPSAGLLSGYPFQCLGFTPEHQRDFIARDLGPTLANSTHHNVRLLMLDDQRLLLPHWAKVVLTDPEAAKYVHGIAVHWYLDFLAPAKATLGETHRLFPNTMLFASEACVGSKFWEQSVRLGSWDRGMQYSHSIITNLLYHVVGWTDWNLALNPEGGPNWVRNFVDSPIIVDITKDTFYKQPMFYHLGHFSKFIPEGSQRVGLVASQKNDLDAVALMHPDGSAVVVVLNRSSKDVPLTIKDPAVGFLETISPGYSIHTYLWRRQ
Sequence of 3',5'-cyclic-AMP phosphodiesterase 4B (Homo sapiens) (Q07343 whole entry, looked up): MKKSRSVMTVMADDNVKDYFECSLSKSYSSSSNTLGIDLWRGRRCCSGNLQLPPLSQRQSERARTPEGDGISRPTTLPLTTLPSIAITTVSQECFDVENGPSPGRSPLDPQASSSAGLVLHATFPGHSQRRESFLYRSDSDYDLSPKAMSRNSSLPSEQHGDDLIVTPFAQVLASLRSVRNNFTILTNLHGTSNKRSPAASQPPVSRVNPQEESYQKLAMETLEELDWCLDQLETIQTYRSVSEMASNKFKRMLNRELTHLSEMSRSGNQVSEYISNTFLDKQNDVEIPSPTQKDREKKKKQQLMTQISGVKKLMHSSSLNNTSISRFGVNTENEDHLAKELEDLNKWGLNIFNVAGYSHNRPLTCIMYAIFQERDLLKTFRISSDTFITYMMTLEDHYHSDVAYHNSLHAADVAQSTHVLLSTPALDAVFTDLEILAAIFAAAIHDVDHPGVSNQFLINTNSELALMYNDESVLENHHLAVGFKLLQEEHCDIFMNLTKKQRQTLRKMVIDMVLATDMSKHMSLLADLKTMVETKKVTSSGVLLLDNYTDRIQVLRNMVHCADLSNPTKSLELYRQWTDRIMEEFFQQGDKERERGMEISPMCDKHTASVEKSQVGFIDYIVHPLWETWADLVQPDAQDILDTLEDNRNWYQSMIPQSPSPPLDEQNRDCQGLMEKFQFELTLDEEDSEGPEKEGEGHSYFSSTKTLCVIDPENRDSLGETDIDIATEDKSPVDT
Sequence of Cytochrome P450 3A4 (Homo sapiens) (P08684 whole entry, looked up): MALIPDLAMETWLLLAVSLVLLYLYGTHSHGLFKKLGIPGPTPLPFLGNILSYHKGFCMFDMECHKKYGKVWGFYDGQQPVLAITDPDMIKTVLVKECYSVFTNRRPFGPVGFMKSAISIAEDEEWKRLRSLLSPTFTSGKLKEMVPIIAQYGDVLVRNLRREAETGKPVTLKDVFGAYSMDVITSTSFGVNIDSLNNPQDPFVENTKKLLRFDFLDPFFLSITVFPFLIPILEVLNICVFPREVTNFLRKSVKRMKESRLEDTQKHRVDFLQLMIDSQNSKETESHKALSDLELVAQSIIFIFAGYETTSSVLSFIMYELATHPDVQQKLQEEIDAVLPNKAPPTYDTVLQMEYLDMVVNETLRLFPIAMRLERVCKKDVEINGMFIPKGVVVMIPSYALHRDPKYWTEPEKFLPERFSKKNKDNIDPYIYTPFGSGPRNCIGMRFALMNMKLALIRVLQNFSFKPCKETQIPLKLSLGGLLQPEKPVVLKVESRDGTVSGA
Sequence of Cytochrome P450 1A2 (Homo sapiens) (P05177 whole entry, looked up): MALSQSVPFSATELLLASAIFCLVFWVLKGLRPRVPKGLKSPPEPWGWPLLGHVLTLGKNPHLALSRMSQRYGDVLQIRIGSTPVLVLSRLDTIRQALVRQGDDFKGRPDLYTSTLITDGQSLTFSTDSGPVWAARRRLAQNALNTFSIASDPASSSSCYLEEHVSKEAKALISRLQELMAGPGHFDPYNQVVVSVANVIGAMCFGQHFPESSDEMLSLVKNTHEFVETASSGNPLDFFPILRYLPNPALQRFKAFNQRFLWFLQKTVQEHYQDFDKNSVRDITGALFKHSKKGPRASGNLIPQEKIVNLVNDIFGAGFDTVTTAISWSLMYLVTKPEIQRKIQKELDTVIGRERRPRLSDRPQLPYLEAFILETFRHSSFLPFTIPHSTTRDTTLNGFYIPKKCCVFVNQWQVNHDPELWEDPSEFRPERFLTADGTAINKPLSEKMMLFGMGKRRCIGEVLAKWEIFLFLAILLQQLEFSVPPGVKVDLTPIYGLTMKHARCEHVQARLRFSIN
Sequence of Cytochrome P450 2C19 (Homo sapiens) (P33261 whole entry, looked up): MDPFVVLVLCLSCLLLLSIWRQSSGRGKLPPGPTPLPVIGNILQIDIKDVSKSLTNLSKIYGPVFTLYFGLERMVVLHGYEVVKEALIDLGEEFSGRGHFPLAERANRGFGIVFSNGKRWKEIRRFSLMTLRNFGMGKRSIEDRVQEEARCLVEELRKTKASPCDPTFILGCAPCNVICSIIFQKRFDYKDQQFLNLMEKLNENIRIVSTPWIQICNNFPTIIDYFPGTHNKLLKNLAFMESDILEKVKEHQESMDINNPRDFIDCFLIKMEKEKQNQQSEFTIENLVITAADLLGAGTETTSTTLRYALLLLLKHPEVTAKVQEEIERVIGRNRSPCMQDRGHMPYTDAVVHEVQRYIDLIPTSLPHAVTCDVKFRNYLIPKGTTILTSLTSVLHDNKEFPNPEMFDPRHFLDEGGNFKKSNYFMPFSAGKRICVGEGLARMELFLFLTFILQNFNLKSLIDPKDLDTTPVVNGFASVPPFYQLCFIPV
Sequence of Cytochrome P450 2D6 (Homo sapiens) (P10635 whole entry, looked up): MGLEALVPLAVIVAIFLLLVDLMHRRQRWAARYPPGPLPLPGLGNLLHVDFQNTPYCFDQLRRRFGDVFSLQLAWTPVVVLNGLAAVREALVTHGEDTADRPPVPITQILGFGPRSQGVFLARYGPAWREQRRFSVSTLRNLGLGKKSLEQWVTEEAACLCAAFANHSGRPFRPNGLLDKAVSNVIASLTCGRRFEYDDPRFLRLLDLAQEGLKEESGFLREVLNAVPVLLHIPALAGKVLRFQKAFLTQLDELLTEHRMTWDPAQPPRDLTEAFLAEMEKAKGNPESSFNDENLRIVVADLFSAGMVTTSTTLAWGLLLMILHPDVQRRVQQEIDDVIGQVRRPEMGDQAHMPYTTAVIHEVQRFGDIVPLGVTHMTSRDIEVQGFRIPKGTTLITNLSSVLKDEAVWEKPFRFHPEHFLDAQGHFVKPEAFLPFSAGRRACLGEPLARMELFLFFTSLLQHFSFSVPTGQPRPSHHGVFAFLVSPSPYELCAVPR
Sequence of Ubiquitin carboxyl-terminal hydrolase 1 (Homo sapiens) (O94782 whole entry, looked up): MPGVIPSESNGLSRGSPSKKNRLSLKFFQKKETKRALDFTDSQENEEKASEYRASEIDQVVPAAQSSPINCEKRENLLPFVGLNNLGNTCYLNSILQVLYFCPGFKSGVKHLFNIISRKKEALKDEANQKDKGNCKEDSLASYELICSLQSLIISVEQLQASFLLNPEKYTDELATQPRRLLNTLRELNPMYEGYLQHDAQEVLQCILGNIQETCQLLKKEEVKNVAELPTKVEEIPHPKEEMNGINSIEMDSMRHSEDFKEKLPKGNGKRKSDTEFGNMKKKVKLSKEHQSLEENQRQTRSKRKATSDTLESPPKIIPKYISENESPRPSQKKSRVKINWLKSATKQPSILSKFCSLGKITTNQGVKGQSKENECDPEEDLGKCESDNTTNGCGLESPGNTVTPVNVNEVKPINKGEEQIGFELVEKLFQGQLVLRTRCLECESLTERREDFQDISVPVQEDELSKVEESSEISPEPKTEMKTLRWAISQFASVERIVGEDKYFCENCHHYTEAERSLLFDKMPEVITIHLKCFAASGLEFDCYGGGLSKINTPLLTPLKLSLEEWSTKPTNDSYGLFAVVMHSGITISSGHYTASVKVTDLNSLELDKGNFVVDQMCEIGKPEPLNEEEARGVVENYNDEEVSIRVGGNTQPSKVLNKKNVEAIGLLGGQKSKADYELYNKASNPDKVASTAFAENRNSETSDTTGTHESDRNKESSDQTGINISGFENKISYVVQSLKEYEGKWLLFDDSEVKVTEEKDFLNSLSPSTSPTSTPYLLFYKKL

For `O=C(c1ccncc1)N1CCC2(CC1)CCN(c1ncccn1)CC2`, the Potency was greater than 11.4 µM in experiment [1], 20 µM (active) in experiment [3], greater than 46 µM in [5] and 2.51 µM (active) in experiment [8]. Also, the activity change, negative = inhibition in experiment [2] was -2.2%; in experiment [4], 11.7%. Moreover, the Potency result in experiment [6] and in experiment [7] was “inactive” each time. In addition, the result in [9] was inactive.

`COCCn1c(=O)c(-c2cn(C)c3ccccc23)nc2cnc(Oc3ccccc3)nc21`: the Potency is greater than 11.4 µM in experiment [1]; 10 µM (active) in [3]; greater than 9.22 µM in experiment [10]; greater than 46 µM in experiment [5]; 3.16 µM (active) in [11]; 3.16 µM (active) in experiment [13]. The activity change, negative = inhibition in experiment [2] is 26.2%; in experiment [4] it was 19.4%. Also, the Potency entry in [7] and in experiment [12] was “inactive” each time. Further, the outcome in experiment [9] was inactive.

`O=c1cnc2cnc(OCc3ccccc3)nc2n1Cc1ccc(F)cc1`: the Potency is greater than 11.4 µM in [1], 12.6 µM (active) in experiment [3], greater than 46 µM in [5] and 5.01 µM (active) in experiment [11]. The activity change, negative = inhibition in experiment [2] is -29.4%; in [4] it was -14.6%. The activity, negative = inhibition in experiment [14] was -21.4%. The Potency result in experiment [6] and in experiment [12] was “inactive” in each case. Further, in experiment [9], the outcome was inactive.

For the molecule `CN1CCN(c2ncc3nc(-c4ccc(Cl)cc4)c(=O)n(CCC#N)c3n2)CC1`, the Potency in experiment [1] is greater than 11.4 µM; in experiment [3] it was 15.8 µM (active); in [10], greater than 9.22 µM; in experiment [5] it was greater than 46 µM. The activity change, negative = inhibition in [2] was 130% [activator] (active); in experiment [4], 214% [activator] (active). The Potency result in experiment [6], in [7] and in experiment [8] was “inactive” each time. The result in [9] was inactive.

For the molecule `O=C(c1cnccn1)N1CCC2(CC1)CCN(c1ncccn1)CC2`, the figures for the Potency in [1] and in experiment [12] were greater than 11.4 µM and 7.94 µM (active), respectively. For the same molecule, the activity change, negative = inhibition in experiment [2] is -5.54%; in experiment [4] it was 6.93%. In addition, the Potency entry in experiment [3], in experiment [6], in experiment [7] and in [11] was “inactive” throughout. In addition, the activity, negative = inhibition in [14] is -9.82%. The result in experiment [9] was inactive.

For `Cc1cccc(CNc2nc(-c3ccccc3CN(C)C)nc3ccccc23)c1`, the Potency is greater than 11.4 µM in experiment [1], 3.16 µM (active) in experiment [3] and greater than 46 µM in experiment [5]. In addition, the figures for the activity change, negative = inhibition in [2] and in experiment [4] were 20.6% and -22.2%, respectively. Further, the activity, negative = inhibition in [14] was -0.581%. Further, the Potency result in experiment [6], in [12] and in [15] was “inactive” in each case. In addition, the molecule was called inactive in experiment [16] and in experiment [9].

Consider `COc1ccc(CNc2ncncc2-c2ccc3c(c2)OCO3)c(OC)c1`, for which the Potency is greater than 11.4 µM in experiment [1]; 0.501 µM (active) in experiment [3]; greater than 46 µM in experiment [10]; greater than 46 µM in [5]; 0.126 µM (active) in experiment [11]; 0.794 µM (active) in experiment [17]. Further, the activity change, negative = inhibition in experiment [2] was 11.1%. Besides, the activity, negative = inhibition in experiment [14] was -6.57%. The Potency result in experiment [6], in experiment [12], in experiment [15] and in experiment [18] was “inactive” throughout. Moreover, the result in experiment [16] and in experiment [9] was inactive.

These data come from PubChem BioAssay (NCATS).
